# Screens deposited in PubChem by National Center for Advancing Translational Sciences (NCATS).
# Most compounds without a hit are left out; they make up all but 7.9% or so of the library.
# HT1080 IDH1KD tx: qHTS for induction of synthetic lethality in tumor cells producing 2HG: qHTS for the HT-1080-IDH1KD cell line | HT-1080 IDH1 knockdown viability, ATP luminescence, 48 h | Potency, µM (doses to about 46.1 µM), actives largely listed as cytotoxic | 2% of 360,000 active | AID 686971, 2013
#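 % activity derives from luminescence (CellTiter-Glo), normalised to DMSO and no-cell wells. HT-1080-IDH1KD cells, 750/well, had 48 h compound exposure at 37 °C.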
# HT1080NT lethal: qHTS for induction of synthetic lethality in tumor cells producing 2HG: qHTS for the HT-1080-NT fibrosarcoma cell line | HT-1080-NT fibrosarcoma viability, CellTiter-Glo ATP luminescence, 48 h | Potency, µM (series often up to 46.1 µM), actives largely listed as cytotoxic | 1.6% of 360,000 active | AID 686970, 2013;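 further: NT is the 2HG producing partner of a matched IDH1 knockdown line; nearly all actives have a fitted effect of over 55% in size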
#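 Luminescent CellTiter-Glo readout after 48 hours of compound exposure at 37 degrees C defined viability of HT-1080-NT cells. Activity was normalized to DMSO wells and cell-free media wells; concentration-response curves were fitted and assigned curve classes.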
# SW480 rereplic: A quantitative high throughput screen for small molecules that induce DNA re-replication in SW480 colon adenocarcinoma cells | Potency, µM (doses to about 46.1 µM), hits mostly activators | SW480 DNA re-replication, Hoechst DNA content imaging, 48 h | AID 624297, 2012 | 1.8% of 340,000 active; further: nearly all actives have a fitted effect of over 55% in size
#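 Quantitative HTS format with DMSO vehicle controls; 48 hr drug incubation at 37 C, then 40 min Hoechst staining and scanning imager measurement at 405 nm excitation.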
# MCF10A rereplic: A quantitative high throughput screen for small molecules that induce DNA re-replication in MCF 10a normal breast cells. MCF 10A DNA re-replication, Hoechst nuclear intensity, 48 h. Potency, µM (titrated, usually from 46.1 µM), actives largely listed as activators. 2.9% of 350,000 active; further: nearly all actives have a fitted effect of over 50% in size
# KB-V1 MDR tox: qHTS assay for MDR1-selective chemotherapeutics: Primary screen using the drug-selected MDR subline cells KB-V1 | KB-V1 MDR cells viability, CellTiter-Glo, 72 h | Potency, µM (doses to about 46.1 µM), hits mostly cytotoxic | 3.4% of 400,000 active; further: nearly all actives have a fitted effect of over 60% in size
#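 Cytotoxicity via CellTiter-Glo luminescence after 72 h compound exposure at 37 degrees C. Cells: drug-selected KB-V1 line, DMEM phenol-red free plus 10% FBS. Compounds tested at multiple concentrations; normalized data fitted to concentration-effect curves.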
# KB-3-1 tox: qHTS assay for MDR1-selective chemotherapeutics: Primary screen using the parental adenocarcinoma cell KB-3-1; KB-3-1 viability, CellTiter-Glo ATP luminescence, 72 h; Potency, µM (titrated, usually from 46.1 µM), most hits filed as cytotoxic; 1.4% of 400,000 active; AID 1347075, 2019; further: nearly all actives have a fitted effect of over 60% in size
#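 Cytotoxicity measured as CellTiter-Glo luminescence after 72 h at 37 C. Compound titrations were pinned onto drug-naive KB-3-1 parental adenocarcinoma cells grown in DMEM with 10% FBS, and normalized data fitted to concentration-response curves.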
# Numbers stand for hits; - = inactive; ? = inconclusive; . = no result shown; [ ] = remark or other dose. The call rests on the fitted dose curve; in most records, active means well fitted curve in the direction sought with a large enough effect; inconclusive means small, poorly fitted or top-dose-only effect, or another doubt; inactive means no such curve, though single readings can be large; an effect the other way counts as inactive or inconclusive.
SMILES,HT1080 IDH1KD tx,HT1080NT lethal,SW480 rereplic,MCF10A rereplic,KB-V1 MDR tox,KB-3-1 tox
CC1(C)CC(=O)C(C=Nc2ccc(N)cc2)=C(O)C1,-,-,?,0.651µM,-,-
COCCNC(=O)C1(C)CCCN(C(=O)c2ccccc2OC(F)(F)F)C1 (stereo not given),-,-,.,.,-,-
O=C(O)c1ccc(/C=N/NC(=O)c2cc3c(ccc4ccccc43)o2)cc1,-,-,-,-,-,-
CC(C)(C)NC(=O)CN(Cc1cccs1)C(=O)c1csnn1,-,-,-,-,-,-
Cc1ccc(S(=O)(=O)N(Cc2cc3cc4c(cc3[nH]c2=O)OCCO4)CC2CCCO2)cc1 (stereo not given),-,-,-,-,-,-
CCCCCCc1ccc(-c2ncc(N)cn2)cc1,?,-,-,12.6µM,-,-
S=c1[nH]nc(Cn2nnc3ccccc32)n1-c1ccccc1,-,-,-,-,-,-
COC(=O)/C(=C/c1ccccc1)NC(=O)c1ccco1,-,-,-,-,-,-
CCNC(=S)N=Nc1c(O)[nH]c2ccc([N+](=O)[O-])cc12,5.8µM,-,-,-,?,-
O=C(Nc1ccccc1N1CCOCC1)c1cc(-c2ccco2)nc2ccccc12,-,?,-,?,?,?
N#CCCn1cc(CNCc2cccnc2)c(-c2ccccc2)n1,.,.,.,.,-,-
CCS(=O)(=O)c1nc(S(=O)(=O)c2ccc(Cl)cc2)c(NCc2ccccc2Cl)s1,.,.,.,.,-,-
Nc1c(C(=O)Nc2ccccc2)c2nc3ccccc3nc2n1-c1ccc(O)cc1,?,?,7.3µM,15µM,-,-
Cc1ccc(OCc2cc(C(=O)N(C)Cc3cnn(-c4ccccc4C)c3)no2)cn1,20.6µM,18.4µM,-,-,?,18.4µM
Cc1ccc2c(c1)CC1(CN2C)C(=O)OC2(CCCCC2)OC1=O,-,-,-,-,-,-
CN(C)CCCN(C(=O)c1ccc([N+](=O)[O-])s1)c1nc2cc3c(cc2s1)OCCO3,-,-,?,-,-,-
O=C(COc1ccccc1Cl)Nc1ccc(N2CCCC2)cc1,-,-,16µM,?,-,-
CNC(=O)CC1C(=O)N(c2ccc(Cl)cc2)C(=S)N1NC(=O)c1cccc(F)c1 (stereo not given),-,-,-,-,-,-
O=C(Nc1ccc2ccccc2c1)Nc1nnc(-c2ccccc2F)s1,.,.,.,.,-,?
Cc1cc(C(=O)N2CCCC(C(=O)c3ccc(Cl)cc3C)C2)no1 (stereo not given),-,-,23.1µM,?,?,-
O=C(CN1CCC(C(=O)c2ccc(F)cc2)CC1)NCc1ccccc1F,-,-,-,-,9.2µM,?
Cc1ccc(NC(=O)Cn2c(=O)n(-c3ccc(CC(=O)NCC4CCCO4)cc3)c(=O)c3ccccc32)cc1 (stereo not given),.,.,.,.,?,-
Cc1ccc(C(=O)NNC(=O)CSc2nnc3c(n2)[nH]c2ccc(C)cc23)cc1,-,-,-,-,-,-
Cc1cc(C(=O)N2CCC(C(N)=O)CC2)c(C)o1,-,-[9.24 µM],16µM,-,-,-
CC(O)C(=O)N/N=C/c1cccc2ccccc12 (stereo not given),-,-,-,-,?,?
SMILES,HT1080 IDH1KD tx,HT1080NT lethal,SW480 rereplic,MCF10A rereplic,KB-V1 MDR tox,KB-3-1 tox
CN1CCN(c2cccc(Nc3nn4c(=O)c5ccccc5nc4s3)c2)CC1,.,.,.,.,-,-
O=C(/C=C/c1ccccc1Cl)NNC(=O)c1ccncc1,-,-,?,-,-,-
CCOc1ccc(NC(=O)c2nc(S(=O)(=O)Cc3ccccc3)ncc2Cl)cc1,.,.,.,.,-,?
Nc1nc2ccccc2n1/N=C/c1ccc(Br)cc1,-,-,-,-,9.2µM,-
CC[C@@]1(O)C[C@H](O[C@H]2C[C@@H](N(C)C)[C@@H](O[C@H]3C[C@@H](O)[C@@H](O[C@H]4CCC(=O)[C@@H](C)O4)[C@@H](C)O3)[C@@H](C)O2)c2c(cc3c(c2O)C(=O)c2c(O)cccc2C3=O)[C@H]1C(=O)OC,.,.,-,-,.,.
CCN(CC)C(=O)CNC(=S)N(CCCN1CCOCC1)Cc1cccs1,-,-,-,-,7.3µM,-
Cc1csc2c1c(=O)n(O)c(=O)n2Cc1ccccc1,.,.,.,.,-,-
S=C(NCCc1ccccc1)N1CCN(Cc2ccc(Cl)c(Cl)c2)CC1,-,-,-,-,-,?
Cc1cc(OCc2cc(C(=O)N(C)C3CCOC3)no2)cc(C)c1Cl (stereo not given),-,-,-,2.31µM,?,?
NNc1nc2cccnc2n(CCNc2ncc(C(F)(F)F)cc2Cl)c1=O,?,-,-,21µM,?,?
COc1ccc(/C=C2\Sc3ccc(C(=O)NCC4CCCO4)cc3N(C)C2=O)cc1 (stereo not given),-,?,23µM,23µM,-,-
COc1ccc(-c2nc(Cn3c(SCc4ccc(F)cc4)nc4ccncc43)c(C)o2)cc1OC,?,23µM,-,3.7µM,-,?
CCOc1ccccc1NC(=O)CSc1ncc(S(=O)(=O)c2ccc(C)c(C)c2)c(N)n1,.,.,.,.,-,?
Cc1ccccc1OCC(=O)Nc1ccc(N2CCN(S(C)(=O)=O)CC2)cc1,-,-,-,-,3.7µM,-
Cc1oncc1C(=S)Nc1ccccc1,-,?,6.5µM,8.2µM,-,-
COc1ccc(-c2nc3c(c(=O)[nH]c(=O)n3Cc3ccccc3)n2Cc2ccccc2)cc1,?,?,-,?,3.7µM,?
O=C(NC1CCCCC1)c1ccc(S(=O)(=O)N2CCCC2)cc1,-,-,-,-,16µM,-
CC1CCCN(C(=O)CN2CCC(c3nc4ccc(Cl)cc4[nH]3)CC2)C1 (stereo not given),-,-,-,-,?,-
Cc1nc(-c2ccc(C)c(N3CCN(C(=O)Nc4ccccc4C(F)(F)F)CC3)c2)no1,.,.,.,.,-,-
Cc1cc(C(=O)Cn2nnc3ccccc3c2=O)c(C)n1-c1ccccc1F,?,-,-,?,?,5.2µM
N#CCCn1cc(C=C(C#N)C#N)c(-c2ccc(Cl)cc2)n1,-,-,?,3.66µM,-,-
Cc1ccc(S(=O)(=O)CC(=O)Nc2nc3ccccc3s2)cc1,-,-,-,-,-,-
CN(C)c1ccc(Nc2ncnc3c2c(-c2ccccc2)cn3-c2cccc(Cl)c2)cc1,.,.,.,.,-,-
CCNc1nc(NC(C)(C)C)nc(N2CCCCC2)n1,-,-,15µM,18µM,-,?
Cc1ccc(OCCn2c(C3CC(=O)N(Cc4ccccc4)C3)nc3ccccc32)cc1 (stereo not given),-,-,-,12µM,-,?
CC(C)(C)OC(=O)N1CCC(c2c(C(=O)N3CCN(C(=O)c4ccco4)CC3)cnn2-c2ccccc2Cl)CC1,.,.,.,.,-,-
